# Source: the supplement of paper PMC4466140
# B1: unnamed (peptide)
# chain: ALFRLSFFFPLDPAY
# B2: unnamed (peptide)
# chain: TPRLSLPRLPNKHHW
# B3: unnamed (peptide)
# chain: RRASLFPRDPKRLRP
# Molecular target: AgAbp1
# Experiment: SPOT peptide array binding signal intensity (averaged, normalized) (arbitrary units (background-subtracted, floor 0; scale differs between SH3 domains)); higher = stronger binding of the SH3 domain to the peptide
# In short: (§1)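 GST-fused SH3 domains, from four yeast species, were produced in E. coli BL21(DE3) and captured on glutathione Sepharose. Membranes of cellulose carrying synthetic 15-mer peptides, in which cysteines had been replaced by serines, were exposed to each domain at 10 μg/ml overnight at 4°C in TBS-based blocking buffer. After anti-GST antibody, an HRP anti-mouse secondary and luminol, spots were imaged and quantified using Genespotter. Binding signal is normalized and background-subtracted spot intensity, averaged over replicates, in arbitrary units that differ between domains.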
row,Binder,SPOT peptide array binding signal intensity
1,B1,90.5
2,B2,88
3,B3,89.5

# Molecular target: AgBbc1
# Experiment: as above
# In short: as §1
row,Binder,SPOT peptide array binding signal intensity
1,B1,59.5
2,B2,1.5
3,B3,87.5

# Molecular target: AgBem1-D1
# Experiment: as above
# In short: as §1
row,Binder,SPOT peptide array binding signal intensity
1,B1,487
2,B2,≤ 0
3,B3,169

# Molecular target: AgBzz1-D1
# Experiment: as above
# In short: as §1
row,Binder,SPOT peptide array binding signal intensity
1,B1,204
2,B2,12.5
3,B3,87

# Molecular target: AgBzz1-D2
# Experiment: as above
# In short: as §1
row,Binder,SPOT peptide array binding signal intensity
1,B1,161
2,B2,23.5
3,B3,49

# Molecular target: AgCyk3
# Experiment: as above
# In short: as §1
row,Binder,SPOT peptide array binding signal intensity
1,B1,40.5
2,B2,≤ 0
3,B3,3

# Molecular target: AgFus1
# Experiment: as above
# In short: as §1
row,Binder,SPOT peptide array binding signal intensity
1,B1,3740
2,B2,15.5
3,B3,223

# Molecular target: AgHof1
# Experiment: as above
# In short: as §1
row,Binder,SPOT peptide array binding signal intensity
1,B1,184
2,B2,685
3,B3,22.2

# Molecular target: AgHse1
# Experiment: as above
# In short: as §1
row,Binder,SPOT peptide array binding signal intensity
1,B1,2470
2,B2,271
3,B3,1070

# Molecular target: AgLsb1
# Experiment: as above
# In short: as §1
row,Binder,SPOT peptide array binding signal intensity
1,B1,66
2,B2,1
3,B3,1

# Molecular target: AgLsb4
# Experiment: as above
# In short: as §1
row,Binder,SPOT peptide array binding signal intensity
1,B1,1960
2,B2,33.5
3,B3,112

# Molecular target: AgMyo5
# Experiment: as above
# In short: as §1
row,Binder,SPOT peptide array binding signal intensity
1,B1,6.5
2,B2,≤ 0
3,B3,2.5

# Molecular target: AgNbp2
# Experiment: as above
# In short: as §1
row,Binder,SPOT peptide array binding signal intensity
1,B1,796
2,B2,26
3,B3,107

# Molecular target: AgRvs167
# Experiment: as above
# In short: as §1
row,Binder,SPOT peptide array binding signal intensity
1,B1,40.7
2,B2,2.67
3,B3,0.5

# Molecular target: AgSho1
# Experiment: as above
# In short: as §1
row,Binder,SPOT peptide array binding signal intensity
1,B1,2320
2,B2,274
3,B3,67.5

# Molecular target: AgSla1-D1-D2
# Experiment: as above
# In short: as §1
row,Binder,SPOT peptide array binding signal intensity
1,B1,150
2,B2,7
3,B3,116

# Molecular target: AgSla1-D3
# Experiment: as above
# In short: as §1
row,Binder,SPOT peptide array binding signal intensity
1,B1,25.5
2,B2,≤ 0
3,B3,7.5

# Molecular target: CaAbp1-D1
# Experiment: as above
# In short: as §1
row,Binder,SPOT peptide array binding signal intensity
1,B1,494
2,B2,314
3,B3,520

# Molecular target: CaAbp1-D2
# Experiment: as above
# In short: as §1
row,Binder,SPOT peptide array binding signal intensity
1,B1,621
2,B2,675
3,B3,362

# Molecular target: CaBbc1
# Experiment: as above
# In short: as §1
row,Binder,SPOT peptide array binding signal intensity
1,B1,162
2,B2,30.2
3,B3,304

# Molecular target: CaBem1-D1
# Experiment: as above
# In short: as §1
row,Binder,SPOT peptide array binding signal intensity
1,B1,141
2,B2,≤ 0
3,B3,83

# Molecular target: CaBzz1-D1
# Experiment: as above
# In short: as §1
row,Binder,SPOT peptide array binding signal intensity
1,B1,574
2,B2,≤ 0
3,B3,131

# Molecular target: CaBzz1-D2
# Experiment: as above
# In short: as §1
row,Binder,SPOT peptide array binding signal intensity
1,B1,416
2,B2,34.5
3,B3,128

# Molecular target: CaCyk3
# Experiment: as above
# In short: as §1
row,Binder,SPOT peptide array binding signal intensity
1,B1,68
2,B2,≤ 0
3,B3,39

# Molecular target: CaFus1
# Experiment: as above
# In short: as §1
row,Binder,SPOT peptide array binding signal intensity
1,B1,4730
2,B2,50.5
3,B3,724

# Molecular target: CaHof1
# Experiment: as above
# In short: as §1
row,Binder,SPOT peptide array binding signal intensity
1,B1,10
2,B2,1
3,B3,1.5

# Molecular target: CaHse1
# Experiment: as above
# In short: as §1
row,Binder,SPOT peptide array binding signal intensity
1,B1,985
2,B2,73
3,B3,13.2

# Molecular target: CaLsb1
# Experiment: as above
# In short: as §1
row,Binder,SPOT peptide array binding signal intensity
1,B1,79.5
2,B2,≤ 0
3,B3,0.25

# Molecular target: CaLsb4
# Experiment: as above
# In short: as §1
row,Binder,SPOT peptide array binding signal intensity
1,B1,278
2,B2,70
3,B3,58.5

# Molecular target: CaMyo5
# Experiment: as above
# In short: as §1
row,Binder,SPOT peptide array binding signal intensity
1,B1,156
2,B2,≤ 0
3,B3,4.5

# Molecular target: CaNbp2
# Experiment: as above
# In short: as §1
row,Binder,SPOT peptide array binding signal intensity
1,B1,1460
2,B2,116
3,B3,464

# Molecular target: CaRvs167
# Experiment: as above
# In short: as §1
row,Binder,SPOT peptide array binding signal intensity
1,B1,578
2,B2,2.83
3,B3,8.67

# Molecular target: CaRvs167-3
# Experiment: as above
# In short: as §1
row,Binder,SPOT peptide array binding signal intensity
1,B1,964
2,B2,4.75
3,B3,80.2

# Molecular target: CaSho1
# Experiment: as above
# In short: as §1
row,Binder,SPOT peptide array binding signal intensity
1,B1,2260
2,B2,89
3,B3,430

# Molecular target: CaSla1-D1-D2
# Experiment: as above
# In short: as §1
row,Binder,SPOT peptide array binding signal intensity
1,B1,131
2,B2,256
3,B3,87.5

# Molecular target: CaSla1-D3
# Experiment: as above
# In short: as §1
row,Binder,SPOT peptide array binding signal intensity
1,B1,848
2,B2,1.5
3,B3,≤ 0

# Molecular target: ScAbp1
# Experiment: as above
# In short: as §1
row,Binder,SPOT peptide array binding signal intensity
1,B1,81.5
2,B2,0.5
3,B3,284

# Molecular target: ScBbc1
# Experiment: as above
# In short: as §1
row,Binder,SPOT peptide array binding signal intensity
1,B1,9.5
2,B2,≤ 0
3,B3,18.2

# Molecular target: ScBem1-D1
# Experiment: as above
# In short: as §1
row,Binder,SPOT peptide array binding signal intensity
1,B1,110
2,B2,2
3,B3,173

# Molecular target: ScBzz1-D1
# Experiment: as above
# In short: as §1
row,Binder,SPOT peptide array binding signal intensity
1,B1,218
2,B2,≤ 0
3,B3,30.5

# Molecular target: ScBzz1-D2
# Experiment: as above
# In short: as §1
row,Binder,SPOT peptide array binding signal intensity
1,B1,531
2,B2,16.5
3,B3,104

# Molecular target: ScCyk3
# Experiment: as above
# In short: as §1
row,Binder,SPOT peptide array binding signal intensity
1,B1,246
2,B2,6
3,B3,108

# Molecular target: ScFus1
# Experiment: as above
# In short: as §1
row,Binder,SPOT peptide array binding signal intensity
1,B1,3920
2,B2,0.5
3,B3,282

# Molecular target: ScHof1
# Experiment: as above
# In short: as §1
row,Binder,SPOT peptide array binding signal intensity
1,B1,2.5
2,B2,238
3,B3,4

# Molecular target: ScHse1
# Experiment: as above
# In short: as §1
row,Binder,SPOT peptide array binding signal intensity
1,B1,4160
2,B2,216
3,B3,1890

# Molecular target: ScLsb1
# Experiment: as above
# In short: as §1
row,Binder,SPOT peptide array binding signal intensity
1,B1,70.2
2,B2,8
3,B3,14.5

# Molecular target: ScLsb2
# Experiment: as above
# In short: as §1
row,Binder,SPOT peptide array binding signal intensity
1,B1,24
2,B2,≤ 0
3,B3,1

# Molecular target: ScLsb3
# Experiment: as above
# In short: as §1
row,Binder,SPOT peptide array binding signal intensity
1,B1,674
2,B2,1330
3,B3,248

# Molecular target: ScLsb4
# Experiment: as above
# In short: as §1
row,Binder,SPOT peptide array binding signal intensity
1,B1,104
2,B2,5
3,B3,4.5

# Molecular target: ScMyo3
# Experiment: as above
# In short: as §1
row,Binder,SPOT peptide array binding signal intensity
1,B1,35
2,B2,≤ 0
3,B3,0.5

# Molecular target: ScMyo5
# Experiment: as above
# In short: as §1
row,Binder,SPOT peptide array binding signal intensity
1,B1,62.8
2,B2,≤ 0
3,B3,2

# Molecular target: ScNbp2
# Experiment: as above
# In short: as §1
row,Binder,SPOT peptide array binding signal intensity
1,B1,802
2,B2,62
3,B3,308

# Molecular target: ScPex13
# Experiment: as above
# In short: as §1
row,Binder,SPOT peptide array binding signal intensity
1,B1,116
2,B2,224
3,B3,≤ 0

# Molecular target: ScRvs167
# Experiment: as above
# In short: as §1
row,Binder,SPOT peptide array binding signal intensity
1,B1,91.7
2,B2,3.33
3,B3,16.3

# Molecular target: ScSho1
# Experiment: as above
# In short: as §1
row,Binder,SPOT peptide array binding signal intensity
1,B1,2780
2,B2,764
3,B3,992

# Molecular target: ScSla1-D1-D2
# Experiment: as above
# In short: as §1
row,Binder,SPOT peptide array binding signal intensity
1,B1,120
2,B2,13.5
3,B3,1000

# Molecular target: ScSla1-D3
# Experiment: as above
# In short: as §1
row,Binder,SPOT peptide array binding signal intensity
1,B1,426
2,B2,1.75
3,B3,20

# Molecular target: SpAbp1-D1
# Experiment: as above
# In short: as §1
row,Binder,SPOT peptide array binding signal intensity
1,B1,303
2,B2,386
3,B3,152

# Molecular target: SpBbc1
# Experiment: as above
# In short: as §1
row,Binder,SPOT peptide array binding signal intensity
1,B1,57.2
2,B2,≤ 0
3,B3,7

# Molecular target: SpBzz1-D1
# Experiment: as above
# In short: as §1
row,Binder,SPOT peptide array binding signal intensity
1,B1,838
2,B2,403
3,B3,609

# Molecular target: SpBzz1-D2
# Experiment: as above
# In short: as §1
row,Binder,SPOT peptide array binding signal intensity
1,B1,6.5
2,B3,≤ 0

# Molecular target: SpCyk3
# Experiment: as above
# In short: as §1
row,Binder,SPOT peptide array binding signal intensity
1,B1,55
2,B3,1

# Molecular target: SpHof1
# Experiment: as above
# In short: as §1
row,Binder,SPOT peptide array binding signal intensity
1,B1,844
2,B3,184

# Molecular target: SpHof1-2
# Experiment: as above
# In short: as §1
row,Binder,SPOT peptide array binding signal intensity
1,B1,230
2,B3,44.5

# Molecular target: SpHof1-3
# Experiment: as above
# In short: as §1
row,Binder,SPOT peptide array binding signal intensity
1,B1,1850
2,B3,352

# Molecular target: SpHse1
# Experiment: as above
# In short: as §1
row,Binder,SPOT peptide array binding signal intensity
1,B1,2380
2,B3,420

# Molecular target: SpLsb1
# Experiment: as above
# In short: as §1
row,Binder,SPOT peptide array binding signal intensity
1,B1,15.5
2,B3,4.25

# Molecular target: SpLsb4
# Experiment: as above
# In short: as §1
row,Binder,SPOT peptide array binding signal intensity
1,B1,463
2,B3,98

# Molecular target: SpMyo1
# Experiment: as above
# In short: as §1
row,Binder,SPOT peptide array binding signal intensity
1,B1,91
2,B3,2

# Molecular target: SpNbp2
# Experiment: as above
# In short: as §1
row,Binder,SPOT peptide array binding signal intensity
1,B1,2350
2,B3,348

# Molecular target: SpPex13
# Experiment: as above
# In short: as §1
row,Binder,SPOT peptide array binding signal intensity
1,B1,565
2,B3,17

# Molecular target: SpRvs167
# Experiment: as above
# In short: as §1
row,Binder,SPOT peptide array binding signal intensity
1,B1,131
2,B3,11.3

# Molecular target: SpSla1-D1-D2
# Experiment: as above
# In short: as §1
row,Binder,SPOT peptide array binding signal intensity
1,B1,8
2,B3,≤ 0

# Molecular target: SpSla1-D3
# Experiment: as above
# In short: as §1
row,Binder,SPOT peptide array binding signal intensity
1,B1,192
2,B3,19
